{"source": "PubChem BioAssay (NCATS)", "note": "Results filed as inconclusive are left out. A number with no mark means an inactive call. Active and inactive are the calls of the source. Calls follow the shape of the dose curve; as a rule, active = well fitted cell-killing curve with a large enough effect; inconclusive = small, poorly fitted or top-dose-only effect; inactive = flat fitted curve, though single readings scatter. Peptide text beside a SMILES is read from it. * marks the point of attachment. Hexanoyl = CCCCCC(=O)*"}
{"experiment": "Viability qHTS for inhibitors of the SERCaMP assay screened against the NCATS CANVASS Library (AID 1347400); also: nearly all actives have a fitted effect of over 70% in size; also: potency is read from the fitted curve at half-maximal effect; as to activity change, negative = cytotoxicity: % is scaled to controls: 0 for no effect and ±100 for the full control effect", "conditions": "SH-SY5Y SERCaMP cells viability, CellTiter-Glo, 48 h; series mostly up to 92.2 µM; activity change, negative = cytotoxicity: at the top concentration", "source_text": "Natural products and their derivatives continue to be wellsprings of nascent therapeutic potential. However, many laboratories have limited resources for biological evaluation, leaving their previously isolated or synthesized compounds largely or completely untested. To address this issue, the Canvass library of natural products was assembled (https://tripod.nih.gov/canvass), in collaboration with academic and industry researchers, for quantitative high-throughput screening (qHTS) across a diverse set of cell-based and biochemical assays. The pure (>85% purity by liquid chromatography/mass spectrometry [LC/MS]) Canvass library of 346 natural products were submitted by 45 academic laboratories and companies around the world. We collected pure natural products to circumvent deconvolution and structure elucidation due to time and resource limitations. The library was formatted into 1536-well plates and evaluated in 50 qHTS (in an 11-pnt concentration series) bioassays with broad scope of disease-relevant mechanisms. The resulting data set from 50 different assays was then systematically analyzed to identify overall trends and specific natural products with interesting biological activities. Reported herein are the results of each individual qHTS and their corresponding assay protocol. Cytotoxic compounds are expected to interfere with the SERCaMP assay, and these are identified using a CellTiter-Glo viability assay. National Center for Advancing Translational Sciences (NCATS), Rockville, MD National Institute of Health (NIH), Bethesda, Maryland\nSERCaMP Viability assay protocol: 1. In a white-solid bottom 1536-well tissue culture plate (Corning 7494), 5 uL of SH-SY5Y-GLuc SERCaMP MJH297 derived cells were dispensed using a Multidrop Combi (Thermo Fisher Scientific) at a final concentration of 1000 cells / well. 2. The assay plates were incubated for 4 hours at 37C, 5% CO2, 95% humidity. 3. […] of compounds (in DMSO; columns 5-48), and positive control Bortezomib (1 mM; 1:2 dilution; 16-points; n = 2; column 2, rows 1-32) were pin transferred into the assay plates using the Kalypsis pin tool (Wako USA) equipped with a 1536-well pin heads. This yields a final concentration range of 0.0001 - 4.6 uM for the Bortezomib and 0.001 - 77 uM for the compounds. 4. The assay plates were incubated for 48 hours at 37C, 5% CO2, 95% humidity. 5. After incubation, 3 uL of CellTiterGlo reagent (Promega) was dispensed into each wells. 6. The plates were centrifuged for 15 seconds at 1000 rpm. 7. Luminescence signal was obtained via the ViewLux plate reader (Perkin Elmer) using the clear emission filter and 1x binning, 2 seconds exposure settings."}
{"smiles": "COc1cc2c(cc1OC)[C@@H](c1ccc3c(c1)OCO3)C(C)[C@@H](C)C2=O", "note": "(stereo not given in full)", "activity change, negative = cytotoxicity": "16.8%"}
{"smiles": "C=C1[C@@]2(C)CC3C4(C)CCC(O)C(C)(C)C4CCC3(C)[C@]1(C(=O)OC)C(=O)C(C)(O)C2=O", "note": "(stereo not given in full)", "activity change, negative = cytotoxicity": "11.6%"}
{"smiles": "C[C@@]12C[C@@H](C[C@@H]3C(=O)O[C@@H](c4ccoc4)[C@H](OC(=O)c4ccccc4)[C@@H]31)OC2=O", "activity change, negative = cytotoxicity": "12.4%"}
{"smiles": "O[C@H]1c2ccccc2-c2c3c(cc4c2[C@@H]1NCC4)OCO3", "Potency": "38.1 µM (active)"}
{"smiles": "C[C@H](CCC(O)C(C)(O)CO)[C@@]1(O)CC[C@@]2(C)C3=C(CC[C@@]21C)[C@@]1(C)CCC(OC(=O)CCC(=O)O)C(C)(C)[C@@H]1CC3", "note": "(stereo not given in full)", "activity change, negative = cytotoxicity": "19.6%"}
{"smiles": "COc1ccc2[nH]c3c(c2c1)CCN1C[C@H]2C[C@@H](OC(=O)c4cc(OC)c(OC)c(OC)c4)[C@H](OC)[C@@H](OC)[C@H]2C[C@H]31", "activity change, negative = cytotoxicity": "5.66%"}
{"smiles": "C/C=C1/CN2C3CC1C1C=CC(=O)N4c5ccccc5[C@@]3(C[C@@H]2C2=C[C@H]3C5CC6N(CC[C@@]67c6ccccc6N(C2=O)[C@@H]37)C/C5=C/C)[C@H]14", "note": "(stereo not given in full)", "Potency": "19.1 µM (active)"}
{"smiles": "C=C(Cl)[C@](Cl)(CBr)CC[C@@H](Br)C(C)(C)Cl", "activity change, negative = cytotoxicity": "16.2%"}
{"smiles": "CC(C)[C@]12CC[C@@]3(C)[C@H](C)CC[C@H](O)[C@@]3(CC1)c1cc3c(cc12)[nH]c1ccccc13", "activity change, negative = cytotoxicity": "14.2%"}
{"smiles": "COc1ccc([C@@H]2CC(=O)c3c(cc(O)c(C/C=C(\\C)CCC=C(C)C)c3O)O2)cc1", "activity change, negative = cytotoxicity": "-0.051% [at 18.4 µM]"}
{"smiles": "CN1CC[C@]23c4ccccc4N[C@H]1[C@]21CCN(C)[C@H]3Nc2ccccc21", "activity change, negative = cytotoxicity": "2.2%"}
{"smiles": "C/C(=C\\CC[C@@H](C)[C@H]1CC[C@]2(C)C3=CCC4C(C)(C)[C@@H](O)C[C@@H](O)[C@]4(C)C3[C@H](O)C[C@@]12C)CO", "note": "(stereo not given in full)", "activity change, negative = cytotoxicity": "-5.51%"}
{"smiles": "CC[C@@H](c1cc(OC)c(OC)cc1OC)[C@H](C)[C@@H](/C(C)=C/c1cc(OC)c(OC)cc1OC)c1cc(OC)c(OC)cc1OC", "Potency": "inactive"}
{"smiles": "CC1(C)CC[C@]2(CO)CC[C@]3(C)C(=CCC4[C@@]5(C)CC[C@H](O)C(C)(C)C5CC[C@]43C)C2C1", "note": "(stereo not given in full)", "activity change, negative = cytotoxicity": "11.1%"}
{"smiles": "COc1cc([C@@H]2c3cc4c(cc3C[C@@]3(O[C@@H]5O[C@H](CO)[C@@H](O)[C@H](O)[C@H]5O)COC(=O)[C@H]23)OCO4)cc(OC)c1OC", "Potency": "0.048 µM (active)"}
{"smiles": "O=C1c2c(O)cc(O)cc2OC(c2ccc(O)cc2)C1O", "note": "(stereo not given)", "activity change, negative = cytotoxicity": "6.21%"}
{"smiles": "COc1c(O)cc2c(c1O)C(=O)c1c(coc1C)C2=O", "activity change, negative = cytotoxicity": "-9.1%"}
{"smiles": "C=C(C)C(=O)O[C@H]1C[C@@]2(C)OC(=CC2=O)/C(C)=C\\[C@H]2OC(=O)C(=C)[C@H]12", "Potency": "4.8 µM (active)"}
{"smiles": "CO/C=C/C(=O)c1cc2cnc3c(N)cc(=NC(=O)C(C)C)c([nH]1)c23", "Potency": "0.381 µM (active)"}
{"smiles": "CCCCCC(=O)N[C@@H](CC(C)C)C(=O)N[C@H](C=O)CCC(=O)O", "note": "(Hexanoyl-Leu-Glu-aldehyde)", "activity change, negative = cytotoxicity": "-1.82%"}
{"smiles": "O=C1CC(c2ccc(O)cc2)Oc2cc(O)ccc21", "note": "(stereo not given)", "activity change, negative = cytotoxicity": "-20.4%"}
{"smiles": "CCCc1c2c([nH]c(=O)c1C)C(=O)c1[nH]c(=O)c(C)c(CCC)c1C2=O", "activity change, negative = cytotoxicity": "-16.7%"}
{"smiles": "C=C1CC[C@@H](O[C@H]2C[C@@](O)([C@H](C)NC(=O)c3[nH]c(C)c(Cl)c3Cl)[C@H](O)[C@@H](C)O2)[C@@H]2C=C[C@H](C)C(/C(O)=C3/C(=O)[C@H](C(C)C)N([C@@H]4O[C@H](C)[C@H](OC(N)=O)[C@H](OC(C)=O)[C@@H]4OC)C3=O)[C@@H]12", "note": "(stereo not given in full)", "activity change, negative = cytotoxicity": "6.27%"}
{"smiles": "COc1ccc([C@@H]2c3cc4c(cc3C(=O)C(C)C2C)OCO4)cc1OC", "note": "(stereo not given in full)", "activity change, negative = cytotoxicity": "1.15%"}
{"smiles": "C[C@H](c1cnc(N)[nH]1)c1ccc(O)c2[nH]cc(-c3cnc(-c4c[nH]c5ccccc45)c(=O)[nH]3)c12", "activity change, negative = cytotoxicity": "-15.5%"}
{"smiles": "COC(=O)[C@@]12Oc3cccc(O)c3C(O)=C1C(=O)C[C@H](C)[C@H]2O", "activity change, negative = cytotoxicity": "-3.46% [at 183 µM]"}
{"smiles": "C=C[C@](Cl)(CBr)CCC=C(C)C", "activity change, negative = cytotoxicity": "-6.93%"}
{"smiles": "O=C1OC(CCO)c2cccc(O)c21", "note": "(stereo not given)", "activity change, negative = cytotoxicity": "10.1%"}
{"smiles": "COc1cc2oc3ccccc3c(=O)c2cc1OC", "activity change, negative = cytotoxicity": "-16.8% [at 183 µM]"}
{"smiles": "C[n+]1cc2cc(C(N)=O)[nH]c3c(=N)c(Cl)c(N)c1c23", "Potency": "42.8 µM (active)"}
{"smiles": "COC(=O)C1=C[C@]23C[C@@H](C)CC[C@@H]2[C@@]2(C)CC[C@@H](C(C)C)[C@@](O)(O3)[C@@H]12", "activity change, negative = cytotoxicity": "25.2%"}
{"smiles": "COC1C(C)OC(OCC23C[C@@H]4[C@H](C)CC[C@H]4C4(C=O)CC2C=C(C(C)C)C34C(=O)O)[C@@H](O)[C@H]1O", "note": "(stereo not given in full)", "activity change, negative = cytotoxicity": "-7.04%"}
{"smiles": "C/C=C/[C@H]1[C@H]2C(=O)c3c(O)c(C)c(O)c(C)c3[C@]1(C(=O)O)C(=O)C=C2C", "activity change, negative = cytotoxicity": "9.03%"}
{"smiles": "CC(C)=CCC[C@]12c3cc4c(cc3CC[C@@]1(C)[C@H](C)CC[C@@H]2O)[nH]c1ccccc14", "activity change, negative = cytotoxicity": "2%"}
{"smiles": "C=C[C@@](C)(O)CC[C@@H]1[C@@]2(C)CCCC(C)(C)[C@@H]2CC[C@@]1(C)O", "activity change, negative = cytotoxicity": "-5.89%"}
{"smiles": "C=CC(C)(C)C(=O)[C@@H](C)[C@@H]1CC[C@@](C)(C=C)O1", "activity change, negative = cytotoxicity": "4.32%"}
{"smiles": "Cc1occ2c1C(=O)c1c(cc(O)c(O)c1O)C2=O", "activity change, negative = cytotoxicity": "7.01%"}
{"smiles": "COC(=O)c1cccc2oc(-c3cccc4oc(-c5c(C)cccc5O)nc34)nc12", "activity change, negative = cytotoxicity": "-22.8%"}
{"smiles": "CCC(=O)N[C@@H](C[C@H](C)C(Cl)(Cl)Cl)C(=O)N1C(=O)C=C(OC)[C@@H]1C[C@H](C)CCl", "activity change, negative = cytotoxicity": "4.58%"}
{"smiles": "CC(C)=CCC/C(C)=C/Cc1cc([C@@H]2CC(=O)c3c(cc(O)c(CC=C(C)C)c3O)O2)ccc1O", "activity change, negative = cytotoxicity": "-6.76%"}
